In test [1] the target is Glucocorticoid receptor (Homo sapiens) (UniProt P04150). Briefly: GR-GFP Redistribution (AID 450;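 active = compounds whose dose series gives a full or clear partial fitted curve of increased nuclear translocation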; also: potency is read from the fitted curve at half-maximal effect). The following applies: U2OS GR-GFP nuclear translocation, laser cytometry, 2 h.
The target is the same in test [2]. Briefly: GR-EFC Redistribution (AID 451; calls by dose curve; also: potency is read from the fitted curve at half-maximal effect). The following applies: CHO-K1 GR-EFC translocation, beta-gal luminescence, 2 h. In outline:
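CHO-K1 cells stably expressing nuclear-localized β-gal enzyme acceptor and GR fused C-terminally to the enzyme donor fragment; ligand-driven nuclear translocation restores β-gal by complementation. Compounds titrated up to 46 uM final, 2 h at 37 °C; luminescence read.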

The target in test [3] is Mitogen-activated protein kinase 10 (Mus musculus) (UniProt Q61831). Description: JNK3 AlphaScreen Assay (AID 530; active = well fitted curve in either direction with a large enough effect, not every such curve was filed as active;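 also: kinase came from lysate of stimulated human HepG2 cells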; also: potency is read from the fitted curve at half-maximal effect). To be noted: JNK3 lysate, c-Jun phosphorylation; series mostly up to 57.1 µM. In outline: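 Biotinylated GST-cJun(1-79) served as substrate for JNK3 in HepG2 lysates stimulated with IL-1beta and TNF-alpha. ATP was 10 uM final, pH 7.6. Ser73 phosphorylation was quantified by AlphaScreen (680 nm excitation).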
For orientation: Bead proximity is the source of the signal in Alpha formats.

Test [4] deals with 3',5'-cyclic-AMP phosphodiesterase 4B (Homo sapiens) (UniProt Q07343). Description: qHTS Assay for Inhibitors of PDE-IV (AID 607; active = well fitted activation curve with a large enough effect in the main read-out, with a control signal flat, not every such curve was filed as active; also: % of control where 0% means no effect). To be noted: HEK293 ACTOne CNG channel cells, membrane potential fluorescence; series mostly up to 22.9 µM. In outline:
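HEK293 ACTOne cells with CNG channel (1000/well), endogenous PDE4; membrane potential dye, compounds up to 22.9 uM final. Fluorescence Ex 535/Em 590; RO 20-1724 (100 uM final) as reference.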
Background: In qHTS, concentration-response curves come from the screen itself.

The target of test [5] is Ubiquitin carboxyl-terminal hydrolase 1 (Homo sapiens) (UniProt O94782). Briefly: Inhibitors of USP1/UAF1: Pilot qHTS (AID 504865). Also: nearly all actives have a fitted effect of over 35% in size. Also: potency is read from the fitted curve at half-maximal effect. The following applies: purified USP1/UAF1, Ub-rhodamine cleavage fluorescence; series mostly up to 114 µM. In outline:
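Enzyme-free wells gave the negative control, while test wells held 1nM USP1/UAF1 preincubated with compound for 15 min at room temperature. Ub-Rho at 150nM final started the reaction, and fluorescence at 480/540 nm was recorded kinetically.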

The target in test [6] is DNA dC->dU-editing enzyme APOBEC-3G (Homo sapiens) (UniProt Q9HC16). Description: qHTS for inhibitors of Vif-A3G interactions: Validation (AID 588379). Also: 0% is about no effect. The following applies: Vif-A3G protein interaction assay; series mostly up to 46.1 µM. The procedure, abridged:
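Yellow fluorescence (Ex 488, Em 500-530) of Vif-coexpressing HeLa A3G-eYFP cells, scanned by Acumen cytometer, reports blocked A3G degradation. Cells plated at 700/well overnight at 37 deg C before compound addition, then a further overnight compound incubation at 37 deg C.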

The subject of test [7] is Zika virus NS2B-NS3 protease. Briefly: Primary screen GU AMC qHTS for Zika virus inhibitors (AID 1347154).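 Also: 0% = no-inhibitor control and -100% = no-enzyme control; nearly all actives have a fitted effect of over 70% in size.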 To be noted: Zika NS2B-NS3 unlinked protease, AMC fluorogenic substrate; series mostly up to 54.1 µM. The procedure, abridged: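 Unlinked Zika NS2B hydrophilic domain/NS3 protease domain noncovalent complex (25 nM final) in 10 mM Tris-HCl pH 8.0, 0.01% Tween 20, with AMC peptide substrate. Fluorescence (ex 340, em 450 nm) change over 15 min, room temperature; percent inhibition fitted to 4-parameter Hill equation.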

A short description of test [8]: Primary qHTS for small molecule stabilizers of the endoplasmic reticulum resident proteome: Secreted ER Calcium Modulated Protein (SERCaMP) assay (AID 1508630). Also: % is scaled to controls: 0 for no effect and ±100 for the full control effect. To be noted: SH-SY5Y GLuc-SERCaMP (Gaussia luciferase released on ER calcium loss) secretion, thapsigargin, luminescence; series mostly up to 38.4 µM. In outline:
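The SH-SY5Y reporter protocol was run at 3 concentrations up to 38.3 uM (primary) or 11 concentrations (follow-up): 16 h compound, 100 nM thapsigargin for 4 h, then extracellular luciferase luminescence.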

Test [9] deals with Cytochrome P450 3A4 (Homo sapiens) (UniProt P08684). Description: qHTS Assay for Activators of Cytochrome P450 3A4 (AID 885). Also: nearly all actives have a fitted effect of over 65% in size. To be noted: recombinant CYP3A4, Luciferin-PPXE luminescence, 60 min; series mostly up to 57.1 µM. The procedure, abridged: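 Human CYP3A4 dealkylates Luciferin-PPXE to luciferin, which luciferase detection converts to light. Substrate was at its KM (25uM), buffer 200mM KPO4, reaction 60 min at RT.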

A short description of test [10]: qHTS Assay for Lipid Storage Modulators (AID 1519; calls by dose curve). The following applies: Drosophila S3 cells, BODIPY lipid droplet/cell ratio, laser cytometry, cells loaded with oleic acid; for activity change, negative = inhibition: at 57.5 µM (top of the series). In outline: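 Cells seeded at 5,000 per well were treated with compounds over a concentration series and loaded with oleic acid (400 uM, as added). Lipid droplet fluorescence (488 nm excitation, 500-530 nm channel) was read by laser-scanning cytometry and normalized to 20 uM Triacsin C.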

Test [11] can be described thus: AP1 Signaling Pathway (AID 357; active = well fitted curve in either direction with a large enough effect, not every such curve was filed as active;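 also: ME-180 reporter cells stimulated with EGF at its EC50 level; % is scaled to controls: 0 for no effect and ±100 for the full control effect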). To be noted: ME-180 AP-1-bla reporter, EGF-induced, beta-lactamase ratio, 5 h. The procedure, abridged: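 Beta-lactamase reporter under AP-1 response element, ME-180 background. Stimulus: EC50 EGF. Compound exposure 5 h, 37 °C. Detection: CCF4, 2.5 h RT, 460/530 nm. Values: AC50 from titration.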
Test [12] concerns the target Cytochrome P450 1A2 (Homo sapiens) (UniProt P05177). Briefly: p450-cyp1a2 (AID 410; calls by dose curve; also: potency is read from the fitted curve at half-maximal effect). The following applies: recombinant CYP1A2, luciferin-ME demethylation, luminescence; series mostly up to 57 µM. The procedure, abridged:
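Read-out is luminescence from luciferin produced by CYP1A2 demethylation of Luciferin-ME (100uM, at Km). Detection reagent stopped the 60 min NADPH-dependent reaction; signals were normalized to 57 uM furafylline.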

A short description of test [13]: NFAT Signaling Pathway (AID 444; active = well fitted curve in either direction with a large enough effect, not every such curve was filed as active;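 also: carbachol stimulus at about its EC50 of 1 µM final; % is scaled to controls: 0 for no effect and ±100 for the full control effect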). To be noted: Jurkat NFAT-bla M1, carbachol, beta-lactamase ratio, 5 h. The procedure, abridged: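 Jurkat cells carrying an NFAT-driven β-lactamase reporter and co-transfected muscarinic M1 receptor were treated with compound plus carbachol (1 uM final, an EC50 level) for 5 h at 37 °C. CCF4 loading followed for 1 h at RT; 460/530 nm ratio gave %activity.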

The nature of test [14]: Stat Signaling Pathway (AID 446; active = well fitted curve in either direction with a large enough effect, not every such curve was filed as active;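 also: ME-180 cervical cancer cells given 40 pM IL-6 alongside compound; SIE-controlled beta-lactamase reporter measured as 460/530 nm FRET emission ratio; % is scaled to controls: 0 for no effect and ±100 for the full control effect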). To be noted: ME-180 (cervical carcinoma) SIE beta-lactamase reporter, IL-6 stimulated, 5 h; at 17.2 µM (top of the series). In outline:
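Normalization used AC90 stimulation (300 pM IL-6) and AC90 inhibition (125 nM pan-JAK inhibitor at 40 pM IL-6). The underlying signal is SIE-driven beta-lactamase in ME-180 cells after 5 h IL-6 exposure with compound.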

Test [15] deals with Cytochrome P450 2C9 (Homo sapiens) (UniProt P11712). Description: qHTS Assay for Inhibitors and Substrates of Cytochrome P450 2C9 (AID 883). Also: nearly all actives have a fitted effect of over 60% in size. Also: potency is read from the fitted curve at half-maximal effect. To be noted: recombinant CYP2C9, luciferin-H luminescence, 60 min; series mostly up to 57.1 µM. In outline: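 CYP2C9 deoxyluciferin hydroxylation, 37C, 60 min with NADPH regeneration; 10nM enzyme, 100uM Luciferin-H (KM). Glo detection reagent stopped reaction; luminescence normalized to sulphaphenazole (57uM) full inhibition.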

The target in test [16] is Pyruvate kinase (Leishmania mexicana) (UniProt Q27686). Briefly: qHTS Validation Assay for Inhibitors of Leishmania Mexicana Pyruvate Kinase (AID 945).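 Also: 0% = DMSO only neutral control wells.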 To be noted: purified L. mexicana pyruvate kinase, enzyme activity, E451W mutant enzyme; series mostly up to 57.5 µM. In outline: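 Read-out: luminescence from PKLight stop/detection reagent, data normalized to DMSO. Reaction: 0.2 nM E451W LmPYK, 0.5 mM PEP, 0.1 mM ADP, pH 7.2, 1 h room temperature.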

Test [17] has as its target Pyruvate kinase PKM (Homo sapiens) (UniProt P14618). Briefly: qHTS Assay for Activators of Human Muscle Pyruvate Kinase (AID 954; active = well fitted curve in the direction sought with a large enough effect, not every such curve was filed as active;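 also: 0% = uninhibited enzyme and -100% = no enzyme or full thiadiazolimine inhibition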). The following applies: purified human muscle pyruvate kinase, luciferase-coupled luminescence, 1 h; series mostly up to 57.5 µM. In outline:
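Compound pinned into substrate mix (0.5 mM PEP, 0.1 mM ADP), then 0.1 nM PKM2 added; 1 h, RT. Stop/detection luciferase reagent added, luminescence read. Normalized to no-inhibition and no-enzyme or reference-inhibitor controls.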

Test [18] has as its target alpha-glucosidase (Oryza sativa, rice) (UniProt Q653V4). Description: Counterscreen for Glucocerebrosidase Inhibitors: qHTS Assay for Rice alpha-Glucosidase at pH 5.0 (AID 997).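 Also: 0% = full activity with enzyme and -100% = basal without enzyme.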 The following applies: rice alpha-glucosidase enzyme activity; series mostly up to 76.9 µM. In outline:
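Endpoint fluorogenic assay at pH 5.0: compounds (0.7 nM to 77 uM) titrated against 4 nM rice enzyme and 400 uM 4-MU-alpha-glucoside for 20 min at room temperature; NaOH/glycine stop, read ex 365/em 440 nm, Hill-fitted AC50.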
For orientation: The purpose of a counterscreen is to sort out artefacts and off-target activity.

[19] abbreviates: measured here: cell count channel max response.
Where [20] appears, read: measured here: lipid channel max response.

Structures are written as SMILES. Several values for one entry are separate records, joined by “and”; a condition that tells them apart may be missing. Equal entries are not always repeated. Results filed as inconclusive are left out. Activity calls are given as the source filed them. Unless noted, calls follow the shape of the dose curve; as a rule, active = well fitted curve in the direction sought with a large enough effect; inconclusive = small, poorly fitted or top-dose-only effect, or another doubt; inactive = no such curve, though single readings can be large; an effect the other way counts as inactive or inconclusive.

Chain of Cytochrome P450 2C9 (Homo sapiens) (P11712 whole entry, looked up): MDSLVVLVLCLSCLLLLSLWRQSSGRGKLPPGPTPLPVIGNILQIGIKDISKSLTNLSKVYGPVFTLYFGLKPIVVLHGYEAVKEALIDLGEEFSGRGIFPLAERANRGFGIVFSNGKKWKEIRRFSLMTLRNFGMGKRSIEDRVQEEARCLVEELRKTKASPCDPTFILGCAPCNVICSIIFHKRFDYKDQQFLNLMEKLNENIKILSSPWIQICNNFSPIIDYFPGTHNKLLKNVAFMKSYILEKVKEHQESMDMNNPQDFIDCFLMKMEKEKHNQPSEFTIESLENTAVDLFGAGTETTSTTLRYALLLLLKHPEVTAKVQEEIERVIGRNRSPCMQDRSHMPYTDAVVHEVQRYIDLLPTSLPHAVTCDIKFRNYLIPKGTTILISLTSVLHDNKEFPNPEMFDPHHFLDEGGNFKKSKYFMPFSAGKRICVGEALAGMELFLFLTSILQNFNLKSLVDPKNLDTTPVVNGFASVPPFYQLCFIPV
Chain of Glucocorticoid receptor (Homo sapiens) (P04150 whole entry, looked up): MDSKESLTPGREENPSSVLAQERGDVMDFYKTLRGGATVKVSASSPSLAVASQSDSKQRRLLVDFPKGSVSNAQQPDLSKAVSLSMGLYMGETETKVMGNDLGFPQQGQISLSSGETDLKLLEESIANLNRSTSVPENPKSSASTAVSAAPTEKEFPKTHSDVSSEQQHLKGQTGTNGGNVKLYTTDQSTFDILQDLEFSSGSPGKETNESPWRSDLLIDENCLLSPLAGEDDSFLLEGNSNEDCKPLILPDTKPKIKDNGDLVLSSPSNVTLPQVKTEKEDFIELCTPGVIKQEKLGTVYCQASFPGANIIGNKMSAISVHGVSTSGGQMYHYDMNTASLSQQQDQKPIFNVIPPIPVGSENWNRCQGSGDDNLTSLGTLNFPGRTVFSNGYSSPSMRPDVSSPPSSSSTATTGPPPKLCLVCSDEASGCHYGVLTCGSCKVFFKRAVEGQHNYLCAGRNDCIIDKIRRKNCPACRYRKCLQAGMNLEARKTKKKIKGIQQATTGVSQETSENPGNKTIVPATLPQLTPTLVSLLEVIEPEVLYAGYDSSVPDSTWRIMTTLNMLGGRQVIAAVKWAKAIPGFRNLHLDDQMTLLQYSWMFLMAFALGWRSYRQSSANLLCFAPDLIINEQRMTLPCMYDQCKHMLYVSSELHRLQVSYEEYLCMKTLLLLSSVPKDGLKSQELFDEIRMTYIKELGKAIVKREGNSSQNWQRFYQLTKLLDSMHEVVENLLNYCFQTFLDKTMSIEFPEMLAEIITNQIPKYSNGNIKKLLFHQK
Chain of DNA dC->dU-editing enzyme APOBEC-3G (Homo sapiens) (Q9HC16 whole entry, looked up): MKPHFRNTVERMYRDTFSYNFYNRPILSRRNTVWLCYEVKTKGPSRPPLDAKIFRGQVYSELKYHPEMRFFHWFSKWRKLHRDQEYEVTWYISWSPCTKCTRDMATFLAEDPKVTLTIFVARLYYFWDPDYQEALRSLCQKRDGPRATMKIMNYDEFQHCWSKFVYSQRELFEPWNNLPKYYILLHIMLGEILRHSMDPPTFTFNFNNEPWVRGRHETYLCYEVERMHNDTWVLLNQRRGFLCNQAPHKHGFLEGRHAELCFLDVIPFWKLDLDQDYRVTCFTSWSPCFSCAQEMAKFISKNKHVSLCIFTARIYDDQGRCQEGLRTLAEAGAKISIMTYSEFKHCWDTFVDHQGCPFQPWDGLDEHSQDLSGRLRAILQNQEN
Chain of Ubiquitin carboxyl-terminal hydrolase 1 (Homo sapiens) (O94782 whole entry, looked up): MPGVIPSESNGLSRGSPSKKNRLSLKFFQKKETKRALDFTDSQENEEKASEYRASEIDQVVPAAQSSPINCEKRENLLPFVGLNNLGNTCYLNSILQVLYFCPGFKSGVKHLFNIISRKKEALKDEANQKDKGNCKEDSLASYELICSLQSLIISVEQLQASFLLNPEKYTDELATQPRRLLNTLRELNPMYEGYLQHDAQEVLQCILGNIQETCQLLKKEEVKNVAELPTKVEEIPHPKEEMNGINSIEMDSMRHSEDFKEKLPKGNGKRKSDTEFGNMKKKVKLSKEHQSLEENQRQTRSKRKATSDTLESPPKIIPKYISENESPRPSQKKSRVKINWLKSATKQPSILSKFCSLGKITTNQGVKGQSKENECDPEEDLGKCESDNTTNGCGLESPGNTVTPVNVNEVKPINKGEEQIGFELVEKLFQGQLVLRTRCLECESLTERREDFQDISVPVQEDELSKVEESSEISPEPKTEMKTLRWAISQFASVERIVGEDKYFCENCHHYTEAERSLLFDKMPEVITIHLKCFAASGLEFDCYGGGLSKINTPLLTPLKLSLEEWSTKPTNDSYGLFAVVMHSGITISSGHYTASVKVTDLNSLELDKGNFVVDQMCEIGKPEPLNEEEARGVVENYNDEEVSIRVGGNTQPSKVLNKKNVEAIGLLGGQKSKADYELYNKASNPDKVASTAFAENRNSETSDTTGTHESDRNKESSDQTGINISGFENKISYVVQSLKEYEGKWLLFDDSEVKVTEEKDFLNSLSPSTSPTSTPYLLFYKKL
Chain of 3',5'-cyclic-AMP phosphodiesterase 4B (Homo sapiens) (Q07343 whole entry, looked up): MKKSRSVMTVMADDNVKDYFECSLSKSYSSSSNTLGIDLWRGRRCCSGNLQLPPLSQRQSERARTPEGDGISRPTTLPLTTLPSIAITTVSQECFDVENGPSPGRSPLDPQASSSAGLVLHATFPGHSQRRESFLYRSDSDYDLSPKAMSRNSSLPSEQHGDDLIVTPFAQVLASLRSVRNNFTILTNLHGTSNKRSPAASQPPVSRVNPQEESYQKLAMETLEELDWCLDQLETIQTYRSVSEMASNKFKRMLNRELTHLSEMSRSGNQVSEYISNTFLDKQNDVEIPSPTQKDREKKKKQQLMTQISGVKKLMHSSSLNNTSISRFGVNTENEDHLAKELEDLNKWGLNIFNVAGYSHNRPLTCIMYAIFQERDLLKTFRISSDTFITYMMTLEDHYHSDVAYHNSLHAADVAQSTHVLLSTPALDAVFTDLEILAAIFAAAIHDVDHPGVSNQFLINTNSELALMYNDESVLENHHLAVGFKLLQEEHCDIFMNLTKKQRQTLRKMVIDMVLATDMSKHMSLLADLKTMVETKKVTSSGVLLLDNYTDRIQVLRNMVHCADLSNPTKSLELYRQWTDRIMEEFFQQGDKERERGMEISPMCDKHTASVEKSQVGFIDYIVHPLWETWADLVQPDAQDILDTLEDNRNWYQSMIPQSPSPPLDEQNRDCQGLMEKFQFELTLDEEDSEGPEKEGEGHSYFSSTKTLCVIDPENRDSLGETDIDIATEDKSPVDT
Chain of Cytochrome P450 3A4 (Homo sapiens) (P08684 whole entry, looked up): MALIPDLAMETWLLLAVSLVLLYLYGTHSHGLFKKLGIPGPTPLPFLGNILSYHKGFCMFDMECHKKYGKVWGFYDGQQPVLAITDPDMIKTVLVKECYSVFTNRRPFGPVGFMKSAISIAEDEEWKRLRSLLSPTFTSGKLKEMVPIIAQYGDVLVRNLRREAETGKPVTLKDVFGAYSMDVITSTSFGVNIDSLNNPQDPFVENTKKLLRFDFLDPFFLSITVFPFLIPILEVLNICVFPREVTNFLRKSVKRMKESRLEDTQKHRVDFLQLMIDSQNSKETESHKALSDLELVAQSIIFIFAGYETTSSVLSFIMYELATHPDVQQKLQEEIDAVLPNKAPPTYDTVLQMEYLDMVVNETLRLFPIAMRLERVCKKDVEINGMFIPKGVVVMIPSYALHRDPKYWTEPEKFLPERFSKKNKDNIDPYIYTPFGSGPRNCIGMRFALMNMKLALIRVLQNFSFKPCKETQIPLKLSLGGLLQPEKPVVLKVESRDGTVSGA
Chain of Cytochrome P450 1A2 (Homo sapiens) (P05177 whole entry, looked up): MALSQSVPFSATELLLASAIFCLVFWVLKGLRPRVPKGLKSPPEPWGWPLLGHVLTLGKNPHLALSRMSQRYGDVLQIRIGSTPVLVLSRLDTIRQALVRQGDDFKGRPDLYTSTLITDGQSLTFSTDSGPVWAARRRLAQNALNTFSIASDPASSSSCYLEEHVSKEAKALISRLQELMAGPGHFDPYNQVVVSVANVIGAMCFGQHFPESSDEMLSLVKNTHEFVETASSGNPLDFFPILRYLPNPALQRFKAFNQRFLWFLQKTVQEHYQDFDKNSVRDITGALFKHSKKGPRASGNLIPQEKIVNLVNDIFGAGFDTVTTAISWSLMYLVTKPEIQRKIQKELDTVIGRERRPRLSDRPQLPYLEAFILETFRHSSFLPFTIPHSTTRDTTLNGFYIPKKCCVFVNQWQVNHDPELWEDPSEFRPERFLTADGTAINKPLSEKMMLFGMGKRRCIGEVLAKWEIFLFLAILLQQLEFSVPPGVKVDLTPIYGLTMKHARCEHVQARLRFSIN
Chain of Pyruvate kinase (Leishmania mexicana) (Q27686 2-499 E452W): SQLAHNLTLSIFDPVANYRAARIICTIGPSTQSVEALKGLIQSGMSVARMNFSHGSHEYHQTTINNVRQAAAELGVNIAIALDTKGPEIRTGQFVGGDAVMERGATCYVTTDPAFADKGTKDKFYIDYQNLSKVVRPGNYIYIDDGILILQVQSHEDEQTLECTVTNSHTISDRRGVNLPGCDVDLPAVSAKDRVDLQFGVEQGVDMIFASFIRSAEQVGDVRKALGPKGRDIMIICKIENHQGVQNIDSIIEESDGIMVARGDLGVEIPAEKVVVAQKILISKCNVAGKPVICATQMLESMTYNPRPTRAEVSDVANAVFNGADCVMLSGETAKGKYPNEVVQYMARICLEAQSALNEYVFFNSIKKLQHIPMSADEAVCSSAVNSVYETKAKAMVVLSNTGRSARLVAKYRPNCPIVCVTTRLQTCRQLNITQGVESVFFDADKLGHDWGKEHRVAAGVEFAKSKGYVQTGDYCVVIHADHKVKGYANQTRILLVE

In the case of `O=C1CCc2c(ccc3ccccc23)O1`, the Potency in test [1] and in [2] was > 46 µM (inactive) throughout. The Potency result in test [3], in [4], in test [5], in [6], in test [7] and in test [8] was “inactive” in each case.
For `OCCOCCN1CCN(Cc2cccc(Oc3ccccc3)c2)CC1`, the Potency entry in [7] and in test [8] was “inactive” throughout.
On to `Cc1sc(N)c(C(=O)c2cccc(C(F)(F)F)c2)c1C`, for which the Potency in test [1] is > 46 µM (inactive); in test [2], > 46 µM (inactive); in test [5], 50.1 µM (active). The Potency entry in test [9], in test [6], in [7] and in test [8] was “inactive” in each case.
In the case of `C=CC1=C(C)C2=NC1=CC1=NC(=CC3=NC(=CC4=NC(=C2)C(C)=C4CCC(=O)O)C(CCC(=O)O)=C3C)C(C=C)=C1C.[Zn]`, the Potency in test [3] is 0.794 µM [activator] (active); in [5], 44.7 µM (active). The Potency result in test [4], in test [6], in test [7] and in [8] was “inactive” in each case. Also, the activity change, negative = inhibition in test [10] is -3.5% (inactive). In addition, the max response was -8.49% in test [10] (setting [19]) and -12% in test [10] (setting [20]).
Consider `COc1cc(CNC(=O)CCCC/C=C\C(C)C)ccc1O`, for which the activity change, negative = inhibition in [11] (at 17.2 µM (top of the series)) is 7.68% (inactive); in test [13] (at 17.2 µM (top of the series)), -1.65% (inactive). The Potency in [12] was 1.58 µM (active) and 2 µM (active) and 3.16 µM (active); in [1] it was > 20.6 µM (inactive) and > 46 µM (inactive); in [2] it was > 20.6 µM (inactive) and > 46 µM (inactive); in test [15], 2 µM (active) and 1.26 µM (active). Further, the activity, negative = inhibition in [14] was -15.5% (inactive). Further, the Potency result in test [3], in test [4], in test [9], in [6], in test [7] and in test [8] was “inactive” in each case.
Consider `CC(C)=CCC/C(C)=C/CC/C(C)=C/CO`, for which the Potency entry in test [9], in test [5], in [6], in [7] and in test [8] was “inactive” throughout.
Turning to `C[C@@H](C(=O)O)c1ccc(-c2ccccc2)c(F)c1`, the Potency is 10 µM (active) in [12]; > 20.6 µM (inactive) and > 46 µM (inactive) in test [1]; > 20.6 µM (inactive) and > 46 µM (inactive) in [2]. Moreover, in [13] (at 17.2 µM (top of the series)), the activity change, negative = inhibition was 3.63% (inactive). For the same compound, the activity, negative = inhibition in test [14] was 1.05% (inactive). Moreover, the Potency result in test [3], in [4], in test [5], in test [6], in test [7] and in [8] was “inactive” throughout.
In the case of `N#CC(=C(/N)Sc1ccccc1N)/C(C#N)=C(/N)Sc1ccccc1N`, the activity change, negative = inhibition in test [11] (at 38 µM (top of the series)) was -84.2% (active); in test [13] (at 38 µM (top of the series)), 8.23% (inactive). Moreover, the Potency in [12] is 12.6 µM (active) and 31.6 µM (active); in test [1], > 46 µM (inactive); in [2] it was > 46 µM (inactive). For the same compound, the Potency result in test [3], in test [4], in test [15], in test [9], in test [16] and in test [7] was “inactive” each time. Also, the Potency entry in test [8] is “inactive”. The result in test [17] and in test [18] was inactive.
Regarding `CCOC(=O)C(CCc1ccccc1)NC1CCc2ccccc2N(CC(=O)O)C1=O` (stereo not drawn), the activity change, negative = inhibition in test [10] was 1.93% (inactive). The results for the max response in test [10] (setting [19]) and in [10] (setting [20]) were 11.8% and 17.9%, respectively. Besides, the Potency entry in test [5], in test [7] and in test [8] was “inactive” throughout.
For `CCCCC/C=C\C/C=C\C/C=C\C/C=C\CCCC(=O)O`, the Potency result in test [9] is “inactive”. Also, the results for the activity change, negative = inhibition in test [7] and in test [8] were 3.96% [at 6.83 µM] (inactive) and 40.9% [at 3.88 µM] (inactive), respectively.
